# A selection: hits, their analogues and other compounds. The true share with any hit is near 4%.
# PAX8 inh HTS: lowers PAX8-driven luciferase in RMG-I cells; RMG-I TPO-luciferase reporter, SteadyGlo, 24 h; inhibition, % at 12.6 µM; actives 1.2% (n = 360,000);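 active = mean replicate inhibition at least 60% with every replicate also reaching 60%; inconclusive = only one of the two criteria is met; inactive = mean below 60% and not all replicates reaching 60%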;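 also: luciferase light reporting Pax8 driven TPO promoter activity; plate controls were median of neutral control wells for no effect and mitoxantrone controls for full effect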
# Beta apoptosis: blocks beta cell apoptosis | INS-1E cytokine-induced death, ATP luminescence, 48 h; percent of positive-control rescue, neutral wells zero | protection from apoptosis, % (concentration not given with the values) | actives 0.8% (n = 300,000);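 active = Every replicate reaches about 75%, or at least half do and their mean reaches it too, limit read from the data; inconclusive = At least half of replicates reach the limit but their mean does not; inactive = Under half of replicates reach the limit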;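 also: 0% = cytokine-treated negative control wells and 100% = positive control rescue; higher means more ATP so stronger rescue from cytokine killing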
# Gli-Sufu block: antagonists of Gli-Sufu signaling; Sufu-KO-LIGHT fibroblasts, Gli luciferase reporter luminescence; inhibition, % at 5 µM; actives 0.74% (n = 340,000);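 active = inhibition above about 55%, limit read from the data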;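 also: 0% = DMSO-treated cells and 100% = wells with medium but no cells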
# Shn3 inh set2: Schnurri-3 reporter inhibition in Clone20 osteoblasts. Clone20 osteoblast Shn3 3'UTR firefly luciferase, 24 h. inhibition, % at 12.5 µM. actives 0.52% (n = 360,000). AID 588674;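 active = mean inhibition of at least 75% with every replicate also reaching 75%; inconclusive = mean inhibition at least 75% but some replicate below; inactive = mean inhibition below 75%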;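 also: 0% = median of neutral control wells and 100% = pilot-screen positive control compound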
# Mdm2 MdmX PPI: inhibitors of human Mdm2/MdmX interaction | O15151+Q00987 | SaOS-2 split-luciferase Mdm2/MdmX complementation, luminescence | inhibition, % at 8 µM | actives 3% (n = 330,000) | AID 485346;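 active = inhibition of at least 50% at 8 µM in the primary screen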
# Target sequence (O15151 whole entry, looked up): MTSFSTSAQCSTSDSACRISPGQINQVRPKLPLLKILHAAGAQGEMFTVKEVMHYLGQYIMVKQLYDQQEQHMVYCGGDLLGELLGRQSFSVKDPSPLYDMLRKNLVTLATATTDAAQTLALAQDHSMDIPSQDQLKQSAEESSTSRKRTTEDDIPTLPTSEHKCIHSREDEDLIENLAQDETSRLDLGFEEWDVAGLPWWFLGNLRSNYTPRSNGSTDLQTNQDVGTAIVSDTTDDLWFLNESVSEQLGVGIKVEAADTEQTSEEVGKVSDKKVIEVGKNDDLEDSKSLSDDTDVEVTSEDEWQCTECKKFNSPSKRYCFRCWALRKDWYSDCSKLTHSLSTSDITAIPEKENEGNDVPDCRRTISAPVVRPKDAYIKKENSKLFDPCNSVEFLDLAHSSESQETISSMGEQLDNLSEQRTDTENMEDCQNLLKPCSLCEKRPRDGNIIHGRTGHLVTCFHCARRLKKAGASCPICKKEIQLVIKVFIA
# Target sequence (Q00987 whole entry, looked up): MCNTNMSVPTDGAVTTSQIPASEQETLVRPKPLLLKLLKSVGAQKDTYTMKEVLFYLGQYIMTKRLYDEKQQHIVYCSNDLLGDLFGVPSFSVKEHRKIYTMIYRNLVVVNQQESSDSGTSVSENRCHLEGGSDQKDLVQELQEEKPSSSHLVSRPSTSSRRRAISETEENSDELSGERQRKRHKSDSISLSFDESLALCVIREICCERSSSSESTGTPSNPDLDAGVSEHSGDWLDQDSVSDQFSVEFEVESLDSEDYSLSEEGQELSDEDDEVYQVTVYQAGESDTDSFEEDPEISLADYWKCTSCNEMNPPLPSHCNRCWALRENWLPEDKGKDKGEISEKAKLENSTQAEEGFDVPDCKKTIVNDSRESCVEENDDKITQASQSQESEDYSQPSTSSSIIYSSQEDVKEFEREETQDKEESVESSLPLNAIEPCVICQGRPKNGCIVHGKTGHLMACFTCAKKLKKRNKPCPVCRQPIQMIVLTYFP
# CSC inhib: blocks cancer stem cells | inhibition, % at 7.5 µM | cancer stem cell-like cells viability, luminescence | actives 1.1% (n = 300,000); in the data active = inhibition above about 75%; inconclusive = no clear call, values can overlap the other calls; tested in HMLE shEcad cells
# An asterisk follows results filed as active; u = inconclusive; x = no result shown.
SMILES,PAX8 inh HTS,Beta apoptosis,Gli-Sufu block,Shn3 inh set2,Mdm2 MdmX PPI,CSC inhib
CCNC(=O)C[C@@H]1CC[C@H]2[C@H](COc3ccc(NC(=O)Nc4ccccc4F)cc3C(=O)N2C)O1,-4,x,x,x,x,x
COc1ccc(CN(C)C[C@@H]2Oc3ccc(NC(=O)CCCN(C)C)cc3C(=O)N([C@@H](C)CO)C[C@H]2C)cc1,1,x,x,x,x,x
C[C@@H]1CCCCO[C@@H](CN(C)S(C)(=O)=O)[C@@H](C)CN([C@H](C)CO)C(=O)c2cc(NC(=O)c3ccccc3)ccc2O1,6,x,x,x,x,x
CNC[C@H]1OCCCC[C@H](C)Oc2ccc(NC(=O)NC(C)C)cc2C(=O)N([C@H](C)CO)C[C@@H]1C,-1,x,x,x,x,x
O=C(C[C@H]1CC[C@H]2[C@@H](COC[C@@H](O)CN2S(=O)(=O)c2ccc(Cl)cc2)O1)NCCN1CCCC1,0,x,x,x,x,x
C[C@@H]1CN([C@@H](C)CO)C(=O)Cc2cc(NC(=O)Nc3ccc(C(F)(F)F)cc3)ccc2O[C@H]1CN(C)Cc1ccc(Oc2ccccc2)cc1,94*,x,x,x,x,x
C[C@@H]1CN([C@H](C)CO)C(=O)c2cccc(NC(=O)c3cnccn3)c2O[C@H]1CN(C)S(=O)(=O)c1cn(C)cn1,-5,x,x,x,x,x
CNC[C@H]1Oc2ncc(Br)cc2C(=O)N([C@H](C)CO)C[C@H]1C,-18,x,x,x,x,x
CCOC(=O)[C@H]1[C@H]2COc3ccc(C)cc3[C@@H]2N2C(=O)c3ccc(Cl)cc3NC(=O)[C@@]12C,8,-1,26,0,25,15
O=[N+]([O-])c1ccc(-c2nc(NCc3cccnc3)c3ccccc3n2)cc1,-9,1,5,-15,29,16
C#CCN(C[C@H]1[C@H](OC(=O)Nc2cccs2)[C@H](OC(=O)Nc2cccs2)C[C@H]2C(=O)N(c3ccccc3)C(=O)[C@@H]12)S(=O)(=O)c1ccc(C)cc1,-24,x,x,15,x,x
CC(C)c1ccccc1-n1c(SCC(=O)N2CCc3ccccc3C2)nc2ccccc2c1=O,7,121*,35,96*,48,12
COc1ccc(C(=O)NCC2(c3ccccc3)CCCC2)c(OC)c1,5,12,14,22,8,83*
C/C(=N\N1C(=O)c2ccccc2NC1c1ccccc1)c1ccccc1O (stereo not drawn),-157,87*,-10,32,-22,3
C[C@@H]1CN([C@H](C)CO)C(=O)c2cc(NC(=O)CCC(F)(F)F)ccc2O[C@H]1CN(C)Cc1ccc(C(=O)Nc2ccccc2N)cc1,-7,x,x,x,x,x
CC(C)c1ccccc1NC(=O)Nc1nc(C(N)Cc2ccc(C(F)(F)F)cc2)cs1 (stereo not drawn),21,x,x,98*,x,x
CCCNC(=O)[C@H]1[C@H](CO)[C@H]2Cn3c(cccc3=O)[C@H]2N1CCC(F)(F)F,-11,x,x,x,x,x
Nc1ccc2nc3c(=O)n(CCc4ccccc4)c(=O)[nH]c3nc2c1,-14,11,26,x,18,77*
COc1ccccc1CNc1nc2nc3c(c(=O)n2[nH]1)CCC3,x,4,-24,8,20,-3
COc1ccc(NC(=O)N(C)C[C@@H]2Oc3ccc(NC(=O)c4ccncc4)cc3C(=O)N([C@H](C)CO)C[C@H]2C)cc1,-1,x,x,x,x,x
O=C(C[n+]1cccc(CNC(=O)c2ccc(OC(F)F)cc2)c1)Nc1ccc(SC(F)F)cc1,67*,-3,3,-5,9,17
O=C(Nc1ccccc1)N1C[C@@H]2[C@H](c3ccccc31)[C@@H](CO)N2Cc1ccc(F)cc1,-2,x,x,x,x,x
Cc1ccc(-c2ccc(=O)n(CCC(=O)N3CCN(c4ccccc4)CC3)n2)cc1,63*,-5,-19,3,11,13
CCCCSc1ccc(NC(=O)c2cccnc2)cc1,x,100*,-7,4,-2,0
O=[N+]([O-])c1cc(CN2CCOCC2)c2cccnc2c1O,x,x,-10,x,x,x
SMILES,PAX8 inh HTS,Beta apoptosis,Gli-Sufu block,Shn3 inh set2,Mdm2 MdmX PPI,CSC inhib
COC(=O)c1cc2oc3ccccc3c2n1CC(=O)Nc1ccccc1OC,x,3,5,-12,30,-7
C[C@@H]1CN([C@@H](C)CO)C(=O)c2cc(C#CC3(O)CCCC3)cnc2O[C@@H]1CN(C)C(=O)C1CCOCC1,9,x,x,x,x,x
COc1ccc(S(=O)(=O)Nc2ccc3c(c2)CC(=O)N([C@@H](C)CO)C[C@H](C)[C@H](CN(C)S(=O)(=O)c2ccc(C)cc2)O3)cc1,72*,x,x,x,x,x
O=C(NCc1ccccc1)C(c1ccccc1)N(Cc1ccccc1)C(=O)Cc1ccccc1 (stereo not drawn),79*,x,x,x,x,x
CN1/C(=C\C(=O)COC(=O)CNC(=O)c2ccccc2F)C(C)(C)c2ccccc21,-1,6,2,26,-20,8
O=C(/C=C/c1ccccc1)NCCc1ccc2c(c1)OCCO2,69*,-1,-1,-2,-20,-3
COC1=C(C)C(=O)C2=C(C1=O)C1C3CC4=C(C(=O)C(OC)=C(C)C4=O)C(CNC(=O)C(C)=O)N3C(C#N)C(C2)N1C (stereo not drawn),106*,x,81*,94*,x,x
O=C(OCn1ncc(Cl)c(Cl)c1=O)c1ccccc1Cl,x,101*,4,99*,x,-50
C[C@@H]1CN([C@@H](C)CO)C(=O)c2cc(NC(=O)Nc3ccc(C(F)(F)F)cc3)ccc2O[C@@H](C)CCCCO[C@@H]1CN(C)Cc1ccc2c(c1)OCO2,101*,x,x,x,x,x
O=C(C[n+]1cccc(CNC(=O)c2ccc(OC(F)F)cc2)c1)Nc1ccccc1Cl,10,-4,49,1,9,-17
C[C@H](CO)N1C[C@H](C)[C@H](CN(C)Cc2ccc(C(F)(F)F)cc2)Oc2ccc(NC(=O)CCC(F)(F)F)cc2CC1=O,-5,x,x,x,x,x
COc1cc(/C=C(\C#N)c2nc3ccccc3[nH]2)cc(Br)c1OCc1ccccc1,27,32,5,13,20,7
CCN1CCN(C(c2cccnc2)c2c(NC(=O)c3ccco3)sc(C)c2C)CC1 (stereo not drawn),8,x,1,-11,-9,x
O=C(N[C@@H]1CC[C@H](CC(=O)N2CCOCC2)O[C@H]1CO)c1cccc(F)c1,6,x,x,x,x,x
O=C(C[C@@H]1C[C@H]2c3cc(NC(=O)NC4CCCC4)ccc3O[C@H]2[C@H](CO)O1)NCc1ccc(Oc2ccccc2)cc1,66*,x,x,x,x,x
O=c1cc(-c2ccccc2)cc(-c2ccccc2)n1O,31,43,14,92*,28,-3
CO[C@@H]1CN(C)C(=O)c2cc(NC(=O)Nc3c(C)noc3C)ccc2OC[C@@H](C)N(CC2CC2)C[C@H]1C,-19,x,x,x,x,x
CC(C)CC#Cc1ccc2c(c1)O[C@@H](CN(C)Cc1ccncc1)[C@H](C)CN([C@H](C)CO)S2(=O)=O,92*,x,x,x,x,x
CC(=O)N1[C@H](CN(C)C(=O)C2CCC2)[C@@H](c2ccccc2)[C@@H]1CO,-3,x,x,x,x,x
O=C(NC1CCCCC1)N[C@@H]1CC[C@@H](CCNS(=O)(=O)c2ccc(Cl)cc2)O[C@H]1CO,11,x,x,x,x,x
Cc1ccc(S(=O)(=O)Nc2cccc3c2O[C@H](CN(C)C(=O)Nc2ccc(F)cc2)[C@@H](C)CN([C@H](C)CO)C3=O)cc1,-16,x,x,x,x,x
Nc1cc(-c2ccc(OC(F)(F)F)cc2)nn1-c1ccc(Cl)c(Cl)c1,-9,-10,-12,x,0,82*
Oc1ccc(/C=N/n2cnn(Cc3ccccc3Cl)c2=S)c(O)c1,9,-9,6,3,9,78*
COCOCCn1cc(CN2CCS(=O)(=O)N(Cc3ccc(-c4ccc(Cl)c(Cl)c4)cc3)C(C(C)C)C2=O)nn1 (stereo not drawn),34,x,x,91*,x,x
